Data on 20 molecules can be found in PubChem BioAssay (NCI).

This is part of a sample that, as a whole, favours compounds with a hit. Of some 79,000 tested, about 15% had one in any assay. Values without a mark were called inactive. The source made the active and inactive calls. Rule as the data show it: active = growth inhibition above about 70%; inactive = the rest.

A short description of assay [1]: NCI Yeast Anticancer Drug Screen. Data for the rad50 strain (AID 155).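 Also: 0% = growth of vehicle-only cultures of the same strain.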 The following applies: S. cerevisiae rad50 strain growth inhibition; at 50.0 µM; stronger effect = higher value. The method, boiled down: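 Cells are treated with compound, grown, and their growth is then scored against vehicle-only cultures of the same repair-deficient yeast strain.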
A short description of assay [2]: NCI Yeast Anticancer Drug Screen. Data for the mec2-1 strain (AID 157). The following applies: S. cerevisiae mec2-1 strain, at 50.0 µM, stronger effect = higher value. The method, boiled down:
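Readout is yeast growth inhibition, normalised to vehicle-treated controls, in the mec2-1 strain exposed to compound.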

Assay [3] in a line: NCI Yeast Anticancer Drug Screen. Data for the sgs1 mgt1 strain (AID 161).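 Also: 0% = growth of cultures given vehicle only.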 The following applies: S. cerevisiae sgs1 mgt1 strain, at 50.0 µM, stronger effect = higher value. The method, boiled down: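 Yeast cells carrying a defined DNA-repair defect were exposed to test compounds. Growth inhibition was measured relative to vehicle-treated controls.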
The nature of assay [4]: NCI Yeast Anticancer Drug Screen. Data for the cln2 rad14 strain (AID 165).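 Also: 0% = growth equal to vehicle treated cultures.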 The following applies: S. cerevisiae cln2 rad14 strain, at 50.0 µM, stronger effect = higher value. The gist of the method: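 Relative to vehicle controls, growth inhibition of compound-treated cln2 rad14 yeast was recorded.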
Assay [5] is described as follows: NCI Yeast Anticancer Drug Screen. Data for the bub3 strain (AID 167). Particulars: S. cerevisiae bub3 mutant strain, at 50.0 µM, stronger effect = higher value. The gist of the method: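 Part of a panel of yeast mutants defective in DNA damage repair or cell cycle regulation. Each strain is grown with compound, and inhibition is calculated relative to solvent-treated cultures.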

The nature of assay [6]: NCI Yeast Anticancer Drug Screen. Data for the mlh1 rad18 strain (AID 175). The following applies: S. cerevisiae mlh1 rad18 strain growth inhibition; at 50.0 µM; stronger effect = higher value. The gist of the method: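 Test agents were incubated with a yeast strain of defined genotype (DNA damage repair defect). Inhibition of growth was derived by comparison with vehicle-exposed cultures.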

In the case of `CNc1ccc(Br)cc1[N+](=O)[O-]`, the growth inhibition is -22.2% in assay [1]; -22.7% in assay [2]; -12.9% in assay [3]; -0.2% in assay [4]; -26.7% in assay [5]; -15.4% in assay [6].

With `CC(C)=CCC[C@@H](C)C1[C@@H](OC2OC(CO)C(O)C(O)C2O)CC2(C)[C@@H]3CC(=O)C4C(C)(C)[C@@H](OC5OC(CO)C(O)C(O)C5O)CC[C@@]45C[C@@]35CC[C@]12C` (stereo not given in full), the growth inhibition is -17.4% in assay [1]; -40% in assay [2]; -27.1% in assay [3]; -3.15% in assay [4]; -20.8% in assay [5]; -25.4% in assay [6].

For `Clc1ccc(CN2COc3c(ccc4ccccc34)C2)cc1Cl`, the growth inhibition in assay [1] is 1.65%; in assay [2], 15.2%; in assay [3] it was 17.6%; in assay [4], 9.65%; in assay [5] it was 7.1%; in assay [6] it was 13.8%.

On to `Cc1cc(-c2ccc(Cl)cc2)c(C#N)c(=S)n1C1OC(CO)C(O)C(O)C1O` (stereo not given), for which the growth inhibition was -19.4% in assay [1]; -11% in assay [2]; -5.3% in assay [3]; 2.8% in assay [4]; -2.95% in assay [5]; 2.8% in assay [6].

For `CCC(C)C(=O)OC1C(=O)OC2CC3C(C)=CC(=O)C(O)C3(C)C3C4(O)OCC23C1C(C)C4O` (stereo not given), the growth inhibition in assay [1] is 90.3% (active); in assay [2], 93% (active); in assay [3], 90% (active); in assay [4] it was 91.3% (active); in assay [5], 90.6% (active); in assay [6], 92.1% (active).

For the molecule `CC(C)(C#N)OC(=O)Nc1cccc(Cl)c1`, the growth inhibition in assay [1] was 5.55%; in assay [2] it was -5.6%; in assay [3], 3.75%; in assay [4] it was -35.1%; in assay [5] it was -30.6%; in assay [6] it was -26.8%.

With `Clc1ccccc1CN1COc2c(ccc3ccccc23)C1`, the growth inhibition is 35.5% in assay [1]; 14.3% in assay [2]; 32.6% in assay [3]; 19.6% in assay [4]; 25.5% in assay [5]; 22.6% in assay [6].

On to `CCNC1(C(N)=O)CCN(Cc2ccccc2)CC1`, for which the growth inhibition in assay [1] is -14.6%; in assay [2], -55.8%; in assay [3], -31.1%; in assay [4] it was 5.1%; in assay [5], -30.4%; in assay [6], -22.7%.

`O=C1C(Cl)C(c2ccccc2)N1n1cnc2ccccc2c1=O` (stereo not given): the growth inhibition is -16.2% in assay [1]; -2.15% in assay [2]; -24.1% in assay [3]; -3.3% in assay [4]; 3.9% in assay [5]; -12.7% in assay [6].

`CCN1OCC(C)(C(=O)OC)C1C` (stereo not given): the growth inhibition was -13.9% in assay [1]; -13.1% in assay [2]; -10.7% in assay [3]; -31% in assay [4]; 9.9% in assay [5]; -21.1% in assay [6].

For the molecule `COc1cccc(C(=O)C(O)c2cccc(OC)c2OC)c1OC` (stereo not given), the growth inhibition is 0.6% in assay [1]; -5.45% in assay [2]; 8.2% in assay [3]; 0.15% in assay [4]; -10.6% in assay [5]; -42% in assay [6].

Turning to `Nc1nc(-c2ccco2)cc(-c2ccc(CO)o2)n1`, the growth inhibition in assay [1] was -21.8%; in assay [2], 3.5%; in assay [3] it was -10.2%; in assay [4], 8.25%; in assay [5], 16%; in assay [6], 3.9%.

Consider `C=CCN1C(=O)C/C(=C2/CCC(=O)N2CC=C)C1=O`, for which the growth inhibition was -11.1% in assay [1]; -27.4% in assay [2]; -16% in assay [3]; 3.6% in assay [4]; 1.8% in assay [5]; -9.8% in assay [6].

With `COC(=O)[C@H]1[C@H]2C[C@@H]3c4[nH]c5ccccc5c4CCN3C[C@H]2C[C@@H](O)[C@@H]1OC(=O)c1cc(OC)c(OC)c(OC)c1`, the growth inhibition in assay [1] was 23.1%; in assay [2] it was -1.35%; in assay [3], 19.4%; in assay [4], 8.75%; in assay [5] it was 21%; in assay [6] it was 20.9%.

For the molecule `CC(NC(=O)CNC(=O)CNC(=O)OCc1ccccc1)C(=O)OCc1ccccc1` (stereo not given), the growth inhibition in assay [1] is 4.35%; in assay [2] it was 1.4%; in assay [3], -3.65%; in assay [4], -3.65%; in assay [5], 1.45%; in assay [6], 5.4%.

In the case of `Nc1nc(N)c2nc(CNc3ccc(C(=O)NC(CCCNC(=O)c4ccccc4C(=O)O)C(=O)O)cc3)cnc2n1` (stereo not given), the growth inhibition is -14.1% in assay [1]; 30.4% in assay [2]; 7.6% in assay [3]; -28.3% in assay [4]; -37.9% in assay [5]; -9.95% in assay [6].

With `CC(C(=O)O)C1(O)CCCCC1` (stereo not given), the growth inhibition is 0.6% in assay [1]; -13.9% in assay [2]; -8.4% in assay [3]; -25.4% in assay [4]; 13.7% in assay [5]; -8.4% in assay [6].

Consider `CC(=O)OCC(C)(C(N)=O)c1ccccc1` (stereo not given), for which the growth inhibition in assay [1] is -36.9%; in assay [2] it was -9.15%; in assay [3] it was -5.5%; in assay [4] it was -32%; in assay [5], -5.9%; in assay [6], 1.85%.

Turning to `Cc1ccc(C)c(NC(=O)Nc2ccc(Nc3ccccc3)cc2)c1`, the growth inhibition in assay [1] was -6.3%; in assay [2], 12.8%; in assay [3], 15.8%; in assay [4], -18.4%; in assay [5], 17.1%; in assay [6], 33%.

In the case of `OCCN(Cc1ccccc1)Cc1ncccc1O`, the growth inhibition in assay [1] is 9.35%; in assay [2], -27.1%; in assay [3], -11.4%; in assay [4], 8.85%; in assay [5], -3.9%; in assay [6] it was 5.7%.
